The list is not random: actives were taken first. Their share in the collection is about 4.3%.
HIF-2a inh: HIF-2a reporter inhibitors, primary screen, luminescence, 786-0 RCC cells; actives 0.72% (n = 360,000); inhibition, % at 18.8 µM; 786-0 RCC cells HIF-2a reporter, luciferase luminescence, overnight;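 active = inhibition of the luminescence signal of 40% or more relative to plate controls, in a single-dose primary screen at 18.75 µM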
CF NFkB block: inhibitors of PAF-induced NF-kB signaling, primary screen, cell-based, GFP fluorescence, uHTS; KKLEB NF-kB-GFP reporter, GFP fluorescence overnight; inhibition, % at 5 µM; actives 0.86% (n = 360,000);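 active = at least 50% inhibition at 5 µM, scaled per plate between neutral and stimulator controls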;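 also: PAF is a Pseudomonas aeruginosa culture filtrate used as stimulus; plate controls were PAF-stimulated DMSO wells for no effect and unstimulated DMSO wells for full effect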
KKLEB tox: cytotoxicity in KKLEB CF airway cells, primary screen, cytotoxicity control for CF NF-kB inhibitor project, cell-based, uHTS, fluorescence assay plates; actives 0.36% (n = 360,000); KKLEB CF airway cells viability, ATPlite luminescence, overnight; hits give low values; cells stimulated with P. aeruginosa culture filtrate; activity change (cytotoxicity), % at 5 µM;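 active = corrected activity change at or below -50% at 5 µM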
TRPM1 prom inh: inhibitors of MITF-dependent TRPM1 promoter reporter, primary screen, cell-based, SK-MEL-5, single point, luciferase. SK-MEL-5 TRPM1 promoter luciferase, 24 h. AID 488899, 2010. actives 0.83% (n = 330,000). inhibition, % at 12.5 µM;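 active = mean inhibition across replicates of 60% or more, whatever share of single replicates reaches that level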
CHOP inh: inhibitors of CHOP promoter induction, primary screen, cell-based, unfolded protein response, luciferase reporter; actives 3.8% (n = 220,000); CHO-K1 CHOP-promoter luciferase, tunicamycin-induced, 15-18 h; inhibition, % at 10 µM;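 active = compounds that reduced the stress-induced luciferase reporter signal by more than about 70% of percent inhibition, limit read from the data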;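 also: 0% = tunicamycin plus vehicle and 100% = wells without tunicamycin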
Peg3 prom inh: Peg3 promoter-driven luciferase inhibitors, primary screen, cell-based, HeLa, luciferase luminescence; inhibition, % at 20 µM; HeLa PEG-Prom luciferase reporter, overnight; actives 1.7% (n = 360,000); AID 588405, 2011;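 active = inhibition of at least 50% at 20 µM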
The depositor's hits bear a star; / = not tested or not shown.

SMILES	HIF-2a inh	CF NFkB block	KKLEB tox	TRPM1 prom inh	CHOP inh	Peg3 prom inh
O=C1N/C(=C/c2ccc(N3CCOCC3)o2)C(=O)N1c1ccccc1	19	-20	9	-19	-25	-8
CC(C)NC(=O)C(C)Oc1ccc(S(=O)(=O)NCc2ccc3c(c2)OCO3)cc1 (configuration not stated)	11	-2	16	-4	/	1
CN(c1ccccc1)S(=O)(=O)c1ccc(C(=O)N2CCN(c3ccccc3)CC2)cc1	10	4	0	/	/	-2
CC1CC(C)CN(C(=O)c2ccc3c(=O)n(Cc4ccc5c(c4)OCO5)c(=S)[nH]c3c2)C1 (configuration not stated)	30	-5	-2	-11	95*	6
CCCCCn1c(N2CCC(Cc3ccccc3)CC2)nc2c1c(=O)[nH]c(=O)n2C	-60	21	-8	6	/	64*
O=C(CNc1cccc([N+](=O)[O-])c1)N/N=C/c1ccc([N+](=O)[O-])o1	-23	-24	9	78*	-12	14
O=C1CSC(c2ccc(F)c(F)c2)N1c1ccccc1F (configuration not stated)	12	0	3	6	/	2
C[C@@H]1CN([C@H](C)CO)S(=O)(=O)c2ccc(Br)cc2O[C@@H]1CN(C)C(=O)Nc1ccc(C(F)(F)F)cc1	7	10	-17	/	/	20
Cn1nc(C(F)(F)F)c(/C=N/OC(=O)c2ccccc2)c1SCc1ccccc1Cl	-65	27	3	22	2	53*
CCc1nnc(NC(=O)CCc2ccc(C)o2)s1	-8	11	-2	-18	75*	-18
CC(C)n1nnnc1SCC(=O)Nc1cccc(F)c1	-62	6	18	-8	/	-54
CCc1cc(=O)oc2c3c(cc(OCC(=O)NCCN4CCOCC4)c12)OC(C)(C)CC3	6	-7	2	10	/	9
COc1ccc(C[C@H]2CN3C(=NC[C@H]3Cc3ccccc3)N2CCNC(=O)CCC2CCCCC2)cc1	-6	22	-16	35	-2	90*
CN1C(=O)C2(OCC(COc3ccc(Cl)cc3)O2)c2ccccc21 (configuration not stated)	-69	-5	17	-2	81*	-12
O=C(CCCN1C(=O)/C(=C/c2ccc3c(c2)OCO3)SC1=S)Nc1cccc(C(=O)O)c1	88*	3	-24	10	/	28
COc1cc(C(=O)ON=C2C3CC4CC(C3)CC2C4)cc(OC)c1OC	-6	4	4	20	/	76*
CCc1nc(Nc2ccccc2)c2oc3ccccc3c2n1	-53	-8	-9	-4	72*	-17
CC[C@H](C)[C@@H](CNC)NC[C@@H](Cc1ccc(O)cc1)NCC(C)(C)C	3	-35	-2	-2	/	-11
C=C1C(=O)OC2C1CCC(C)C1C=CC(=O)C12C (configuration not stated)	28	15	6	69*	/	48
N#CC(C(=O)Nc1cccc(Cl)c1)=C1Nc2ccccc2N1	-14	9	4	-10	54	-3
COc1ccc(C(=O)Oc2ccc(C(=S)N3CCCC3)cc2)cc1OC	/	/	/	/	93*	/
Cc1ccc(NC(=O)c2ccc(-c3nn(C)c(=O)c4ccccc34)cc2)cc1	-1	-42	1	23	74*	3
CC(C)NC1=C(Cl)C(=O)c2ccccc2C1=O	-53	50*	-22	80*	19	-36
CCN(CC)c1nc(SCC(=O)O)nc(N(CC)CC)n1	18	0	-8	-4	-2	9
CCOc1ccc(N(CC(=O)NCCSCc2ccco2)S(=O)(=O)c2ccc(C)cc2)cc1	11	15	-35	4	/	8
